# Results as given in publication PMC6919601, “Identification of Plasmodium dipeptidyl aminopeptidase allosteric inhibitors by high throughput screening” (PLoS ONE, 2019).
# Hit rate of the full screen: of about 110,000 compounds, about 230 (0.21%) showed an effect of 50% or more. The sample holds strong results, similar compounds and a random draw of the others, so the mix is not that of the screen.
# Molecular target: DPAP1 (Plasmodium falciparum, UniProt Q8IIJ9)
# Assay: primary screen, percent inhibition; read by cleavage of a fluorogenic dipeptide substrate; higher = more effect of the substance
# Design: species or system P. falciparum D10 trophozoite lysates; single well
# 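Note: 30 min substrate incubation versus DMSO and 10 µM JCP410 controls.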
# DPAP1, sequence (Q8IIJ9 whole entry, looked up): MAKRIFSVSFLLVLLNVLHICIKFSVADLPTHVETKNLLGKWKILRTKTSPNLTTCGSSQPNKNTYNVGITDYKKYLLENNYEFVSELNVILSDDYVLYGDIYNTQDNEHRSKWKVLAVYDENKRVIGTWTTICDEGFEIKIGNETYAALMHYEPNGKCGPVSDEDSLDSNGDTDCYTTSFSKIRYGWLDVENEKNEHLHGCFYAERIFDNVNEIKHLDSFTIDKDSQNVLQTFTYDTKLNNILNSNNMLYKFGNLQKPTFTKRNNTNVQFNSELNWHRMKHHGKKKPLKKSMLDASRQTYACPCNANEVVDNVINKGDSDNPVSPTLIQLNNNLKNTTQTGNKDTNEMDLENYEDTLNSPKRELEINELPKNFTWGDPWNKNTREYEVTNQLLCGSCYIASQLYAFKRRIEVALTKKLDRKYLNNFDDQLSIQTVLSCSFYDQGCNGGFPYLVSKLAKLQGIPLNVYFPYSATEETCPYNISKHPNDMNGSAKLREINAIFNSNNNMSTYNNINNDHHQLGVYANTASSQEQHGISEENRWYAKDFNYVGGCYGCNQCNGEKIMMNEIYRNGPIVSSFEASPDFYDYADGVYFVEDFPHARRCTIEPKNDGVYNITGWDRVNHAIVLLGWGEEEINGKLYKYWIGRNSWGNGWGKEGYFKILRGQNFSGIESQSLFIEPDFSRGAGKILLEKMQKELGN
row,Structure (SMILES),% Inhibition @ 10 uM
1,COc1cccc2c(O)c(C(=O)O)cnc12,0.51%
2,COc1cc(CN2CCN(c3cccc(C)c3C)CC2)cc(OC)c1,55.4%
3,COc1cccc(CN(C(=O)c2cc3ccccc3oc2=O)C2CCS(=O)(=O)C2)c1 (stereo not drawn),0.366%
4,CC1=C(C(=O)Nc2ccc(Br)cn2)C(c2ccccc2C)C2=C(O)CCCC2=N1 (stereo not drawn),2.7%
5,CCOc1ccc(/C=C(\NC(=O)c2ccc(C)cc2)C(=O)Nc2cccc(O)c2)cc1,4.67%
6,CCOC(=O)C1=C(c2ccccc2)Nc2ncnn2C1c1cccc(O)c1 (stereo not drawn),3.8%
7,CCOC(=O)c1c(NC(=O)C23CC4CC(CC(C4)C2)C3)sc2c1CCCC2,-1.36%
8,O=C(c1sc(N2CCOCC2)nc1-c1ccccc1)c1c[nH]c2ccccc12,72.2%
9,Cc1ccc(C2=CC(c3cccs3)n3ncnc3N2)cc1C (stereo not drawn),1.86%
10,CCCC1CCc2c(sc(NC(=O)C3CCCO3)c2C(N)=O)C1 (stereo not drawn),1.57%
11,COc1ccc(NC(=O)C2=C(C)NC(=O)NC2c2ccc(Br)cc2)cc1 (stereo not drawn),57.9%
12,Sc1nc(-c2ccc3c(c2)OCO3)cn1-c1cccc(Cl)c1,19.5%
13,Clc1ccc(-c2nn3c(C4COc5ccccc5O4)nnc3s2)cc1 (stereo not drawn),53.7%
14,O=C(NC1CCCCC1)C1CCCN(S(=O)(=O)N2CCCCC2)C1 (stereo not drawn),-4.99%
15,CC(C)c1ccc(C2C(C#N)=C(N)SC(N)=C2C#N)cc1,46.7%
16,Cc1cccc(N2C(=O)C3C4c5ccccc5C(C)(c5ccccc54)C3C2=O)c1 (stereo not drawn),2.6%
17,CN1CSC2=C(C#N)C(c3ccccc3)CC(=O)N2C1 (stereo not drawn),32.9%
18,CCOC(=O)N1CCN(C(=O)CSc2nnc(Cc3cccn3C)n2-c2ccc(OC)cc2)CC1,-5.76%
19,COc1ccc2nc3sc(C(=O)NCCN(C)Cc4ccccc4)cc3cc2c1,-2.12%
20,COc1ccc2nc3sc(C(=O)NCCCN4CCc5ccccc5C4)cc3cc2c1,64.7%
21,Cc1ccc(C)c(-c2csc(Nc3ccc(C)c(Cl)c3)n2)c1,0.912%
22,CC1CCN(C(=O)Cn2cnc3c(nnn3Cc3ccccc3F)c2=O)CC1,24%

row,Structure (SMILES),% Inhibition @ 10 uM
1,COc1ccc(OC)c(C2C3=C(O)CCCC3=NC(C)=C2C(=O)Nc2ccccn2)c1 (stereo not drawn),-8.82%
2,CCOc1ccc(C(=O)N(Cc2nc(-c3ccc(Cl)cc3)no2)C(C)C)cc1,-1.84%
3,Cc1ccc2[nH]c3nc(S)nnc3c2c1,12.4%
4,Cc1sc2s[n+](CCCS(=O)(=O)O)c(C)c2c1C,-1.33%
5,COc1cc(C2c3c(-c4ccccc4O)n[nH]c3C(=O)N2Cc2ccco2)ccc1O (stereo not drawn),-3.12%
6,Cc1sc2[nH]c(=S)n(-c3ccc(Cl)cc3)c(=O)c2c1C,51.2%
7,Cc1ccc(C2C(C#N)=C(N)SC(N)=C2C#N)s1,55.8%
8,CCOc1ccc(C2CC(=O)N3CN(CCc4ccccc4)CSC3=C2C#N)cc1 (stereo not drawn),71.1%
9,Nc1nnc(-c2ccc([N+](=O)[O-])cc2)s1,-0.0369%
10,COc1cccc(C(=O)N2CCN(C(=O)CCC3CCCC3)CC2)c1,0.587%
11,N#CC1=C2SCC(O)(c3ccccc3)N2C(=O)CC1c1cccs1 (stereo not drawn),-4.74%
12,CCSc1c(S)cnn(-c2ccccc2)c1=O,1.7%
13,COc1ccc(C(=O)CCNC(C)C(=O)O)cc1 (stereo not drawn),5.85%
14,COc1ccccc1CNC(=O)c1cccc(Br)c1,-4.15%
15,O=C1c2cccnc2C(=O)N1c1ccccc1-c1ccccc1,-2.29%
16,COc1ccccc1NC(=O)/C=C\C(=O)O,1.63%
17,COc1ccc(NC(=O)c2ccc(C)c(Br)c2)cc1,2.42%
18,Cc1nc2ccc(Cl)cc2c2c(N)c3ccccc3n12,66%
19,COC(=O)c1cc2c(C)nn(-c3ccccc3)c2s1,4.7%
20,c1ccc(CC2CCN(c3ncnc4sc5c(c34)CCCC5)CC2)cc1,2.92%
21,Cc1cc(C)c(S(=O)(=O)N2CCN(c3ccc(F)cc3)CC2)c(C)c1,-6.86%
22,CC(C)(C)c1ccc(C(=O)NCc2cccc3ccccc23)cc1,-3.48%

row,Structure (SMILES),% Inhibition @ 10 uM
1,O=C(CN1CCCC1)Nc1c2c(nc3ccccc13)N(c1ccccc1)CC2,0.144%
2,CSc1ccc(C2CC(=O)N3CN(C)CSC3=C2C#N)cc1 (stereo not drawn),75%
3,CCC1CCc2c(sc(N)c2C#N)C1 (stereo not drawn),11.8%
4,CN(Cc1ccccc1)C(=O)c1ccc(C(C)(C)C)cc1,8.01%
5,Cc1cc(-c2ccc(O)cc2)nc2ccc3ccccc3c12,-1.97%
6,COCCCNC(=O)Cc1coc2ccc3ccccc3c12,2.01%
7,Cc1ccc(COc2ncnc3[nH]cnc23)c(C)c1,-3.09%
8,CCC1CCC(NCCN(C)C)CC1 (stereo not drawn),-3.42%
9,CC(C)CCNc1c(-c2cccc(Cl)c2)[nH]c2c(C#N)cnn12,-4.71%
10,COc1ccc2c(CNCc3ccccc3C)c(C(=O)O)n(Cc3ccc(F)cc3)c2c1,-4.16%
11,CSc1nc2n(n1)C(c1ccc(F)c(Br)c1)C1=C(O)CC(C)(C)CC1=N2 (stereo not drawn),-1.62%
12,CCOc1ccc(C2CC(=O)N3CN(Cc4ccccc4)CSC3=C2C#N)cc1 (stereo not drawn),48.5%
13,CC(=O)ON1C(=O)C(c2ccccc2)=C(c2ccccc2)C1=O,82%
14,Cn1c2ccc(F)cc2c2nnc(S)nc21,74%
15,Nc1ccc(NC2=C(N3CCCCC3)C(=O)c3ccccc3C2=O)cc1,53.5%
16,COc1ccc(C(=O)NCc2nnc(SCC(=O)NC3CCCCC3)o2)cc1,76.6%
17,CCOC(=O)C1=C(CN2CCN(C(=O)OCC)CC2)NC(=O)NC1c1cccc(OC)c1OC (stereo not drawn),2.12%
18,CC(=O)c1ccc(N2CCN(Cc3ccc(C)cc3C)CC2)cc1,-5.11%
19,O=c1[nH]c(=S)[nH]c2sc3c(c12)CCN(Cc1ccccc1)C3,1.4%
20,O=C(CCc1nnc2n(CCc3ccccc3)c(=O)c3ccccc3n12)N1CCOCC1,0.981%
21,Cc1[nH]nc(O)c1C(c1c(O)n[nH]c1C)c1c[nH]c2ccccc12,-6.24%
22,O=C(NCC(=O)N1CCOCC1)c1ccccc1,15.6%

row,Structure (SMILES),% Inhibition @ 10 uM
1,CC1(C)Cc2c(c(N3CCOCC3)nc3sc(C(=O)N4CCCCC4)c(N)c23)CO1,3.93%
2,O=C(CC1(O)C(=O)Nc2ccc(Br)cc21)c1ccc2ccccc2c1 (stereo not drawn),4.03%
3,CCOC(=O)c1cnn2c(C(F)(F)F)cc(C)nc12,-3.53%
4,COc1ccc(-n2c(SCC(=O)N3CCOCC3)nc3sc4c(c3c2=O)CCC4)cc1,9.91%
5,CCOc1ccc(-c2cn3ncsc3n2)cc1,2.41%
6,COCCCNC(=O)c1noc2c1COc1ccccc1-2,84.2%
7,O=C1C(c2ccccc2)=C(c2ccccc2)C(=O)N1O,3.25%
8,N#CC1=C2SCN(Cc3cccnc3)CN2C(=O)CC1c1ccc(F)cc1 (stereo not drawn),55.3%
9,COc1ccccc1C(=O)Nc1cccc(F)c1,-5.29%
10,c1ccc(Cc2c[nH]c3ccccc23)cc1,0.736%
11,O=C1C(Sc2ccccc2)=C(O)c2cccc3cccc1c23,68.7%
12,CCOc1ccc(-c2cc(NC(=O)Cn3ncc4c(=O)oc5ccc(C)cc5c43)on2)cc1,-5.25%
13,CCOc1cccc(-n2cc(-c3ccccc3)nc2S)c1,42.6%
14,CCc1nc(S)c(C#N)c(C(F)(F)F)c1C,74.2%
15,O=C1NC(=O)/C(=C/c2ccc(-c3ccc(O)c(C(=O)O)c3)o2)S1,64.8%
16,CC(C)Cc1c(C#N)c(N)nc2sc(C#N)c(N)c12,5.2%
17,CC12c3ccccc3C(c3ccccc31)C1C(=O)N(c3ccc(Cl)cc3)C(=O)C12 (stereo not drawn),-1.59%
18,CN1CCN(C(=O)Cn2ncc3c4ccccc4n(C)c3c2=O)CC1,1.41%
19,CCOC(=O)/C(C#N)=C/c1c(Oc2ccccc2OC)nc2ccccn2c1=O,-5.1%
20,COc1cc(-c2nnc3sc(-c4ccc(C(C)(C)C)cc4)nn23)cc(OC)c1OC,2.89%
21,O=C(c1ccc(Cl)cc1)N1CCN(CCN2C(=O)c3cccc4cccc(c34)C2=O)CC1,-5.31%
22,CCCCNC(=O)CCc1nc2cccnc2n1Cc1ccccc1,3.96%

row,Structure (SMILES),% Inhibition @ 10 uM
1,N#Cc1c(-c2ccccc2)cc(C(F)(F)F)nc1S,76.9%
2,CCOc1ccc(C2CC(=O)N3CN(CCO)CSC3=C2C#N)cc1 (stereo not drawn),61.2%
3,Sc1nnc2[nH]c3ccccc3c2n1,56.9%
4,CSC1=C(C#N)C(C)C2=C(O)CC(C)(C)CC2=N1 (stereo not drawn),2.76%
5,CCn1c(C(=O)NCc2ccccn2)cc2oc3ccccc3c21,-3.96%
6,CC(=O)c1c(C)nc(S)c(C#N)c1-c1ccc(Cl)cc1,33.7%
7,CC(C)c1ccc(/C=C2/NC(=O)NC2=O)cc1,-1.25%
8,O=C1N=C(N2CCN(Cc3ccccc3)CC2)S/C1=C\c1ccccc1,-2.82%
9,COc1ccc(C2CC(=O)N3CN(Cc4cccnc4)CSC3=C2C#N)cc1 (stereo not drawn),46.3%
10,O=C(O)c1ccccc1NC(=O)C12CC3CC(CC(C3)C1)C2,-5.44%
11,CCOc1ccc(C2c3c(oc4ccccc4c3=O)C(=O)N2c2nc(C)c(C(=O)OC)s2)cc1 (stereo not drawn),70.8%
12,O=C(NC1CCCCC1)C1CC(c2ccccc2F)=NO1 (stereo not drawn),7.39%
13,CC(C)(C)C1CCC(OC(=O)CCC(=O)Nc2ccccc2)CC1 (stereo not drawn),3.16%
14,Cc1ccc2c(c1Br)C1(C(=O)N2)C(C#N)=C(N)Oc2cc(N)ccc21 (stereo not drawn),5.35%
15,OC(COc1ccccc1Cl)CN1CCN(CC(O)COc2ccccc2Cl)CC1 (stereo not drawn),0.131%
16,CC(=O)N1CCN(C2CCc3ccccc3C2)CC1 (stereo not drawn),0.217%
17,COc1ccc(CC(=O)Nc2sc3c(c2C(N)=O)CCCCC3)cc1OC,57%
18,Cc1cccc(Oc2nc3ccccn3c(=O)c2/C=C(\C#N)c2nc3ccccc3[nH]2)c1,6.78%
19,CCSc1nc(=O)n(-c2ccccc2)c(C)c1C(C)=O,-5.51%
20,COc1ccc(CCNC(=O)c2noc3c2COc2ccc(C)cc2-3)cc1OC,-4.07%
